Reference: PubChem BioAssay (NCATS)
Several values for one entry are separate records, joined by “and”; a condition that tells them apart may be missing. Equal entries are not always repeated. Records with an inconclusive call do not appear. Activity calls are given as the source filed them. Unless noted, calls come from the whole dose curve; as a rule, active = well fitted curve in the direction sought with a large enough effect; inconclusive = small, poorly fitted or top-dose-only effect, or another doubt; inactive = no such curve, though single readings can be large; an effect the other way counts as inactive or inconclusive.

Key:
[1] = Cellular Toxicity (caspase-3) SHSY5Y (AID 657);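 note: cells exposed to compound for 16 hours at 37 °C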
Summary of the method: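 Luminescent caspase-3/7 readout (aminoluciferin release) in SH-SY5Y cells after 16 h compound exposure in complete medium. Activity scaled between DMSO basal and 10 uM staurosporine as 100%; concentration-response fitted to Hill equation for AC50.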

[2] = Cellular Toxicity (caspase-3) BJ (AID 658);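 note: cells exposed to compound for 16 hours; 0% = DMSO basal and 100% = 10 µM staurosporine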
Summary of the method: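 Luminescent aminoluciferin-substrate cleavage reports caspase 3/7 activity in normal human BJ fibroblasts after 16 hr compound exposure at 37 °C. Normalized to DMSO (basal) and 10 uM staurosporine (100%); AC50 from Hill fit of concentration-response.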

[3] = Cellular Toxicity (caspase-3) N2a (AID 665);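 note: compound exposure lasted 16 h at 37 °C before readout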
Summary of the method: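 N2a cells, 1500/well, 5 h settle at 37 °C; cpd 16 h, 37 °C; Caspase-Glo 3/7, 1 h RT; luminescence. Norm: DMSO = 0, 10 uM staurosporine = 100%. AC50, Hill fit.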

[4] = Cellular Toxicity (caspase-3) Renal Proximal Tubule (AID 667);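 note: cells exposed to compound for 16 hours at 37 °C before detection; 0% = DMSO basal and 100% = 10 µM staurosporine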
Summary of the method: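 Luminescent caspase 3/7 signal from peptide-aminoluciferin cleavage measures apoptosis in freshly isolated rat kidney proximal tubule cells after 16 h compound exposure. Concentration-response data are normalized to DMSO and 10 uM staurosporine, and AC50 values come from Hill equation fits.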

[5] = MultiTox-Fluor Cytotoxicity Assay - LYMP1-001 - Dead Cells (AID 946);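 note: 0% = DMSO and 100% = tetraoctylammonium bromide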
Summary of the method: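 In this qHTS, 15 uM tetraoctylammonium bromide defined 100% and DMSO defined basal activity. Lymphoblastoid cells (LYMP1-001, 2500 per well) received compound for 16 hr at 37 C before a fluorogenic dead-cell substrate readout at 485/520 nm.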

[6] = Cell Viability - LYMP1-002 - Assay at 16 hr (AID 948);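 note: 0% = DMSO alone and full effect = 92 µM tetraoctylammonium bromide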
Summary of the method: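 LYMP1-002 human lymphoblastoid cells, 2500/well; 5 hr 37 C; cpd 16 hr 37 C; CellTiter-Glo 30 min RT; luminescence (ATP). Concentration-response, Hill-fit AC50. Pos ctrl tetraoctylammonium bromide.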

[7] = MultiTox-Fluor Cytotoxicity Assay - LYMP1-003 - Dead Cells (AID 961);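 note: 0% = DMSO and 100% = tetraoctylammonium bromide; nearly all actives have a fitted effect of over 70% in size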
Summary of the method: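 Acute toxicity is scored as increased dead-cell protease activity in human lymphoblastoid LYMP1-003 cells after 16 h compound exposure in complete culture medium. Activity is normalized to DMSO basal and 15 uM tetraoctylammonium bromide as full response.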

[8] = Cell Viability - LYMP1-003 - Assay at 24 hr (AID 963);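 note: plate controls were DMSO only for no effect and tetraoctylammonium bromide positive control for full effect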
Summary of the method: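 Cells seeded at 2500/well, 5 hr at 37 C; compounds added; 24 hr at 37 C; CellTiter-Glo added, 30 min room temperature; luminescence read. Decrease in ATP taken as cytotoxicity, AC50 from Hill modelling.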

[9] = Cell Viability - LYMP2-003 (AID 965);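 note: cells exposed to compounds for 24 h before reading; 0% = DMSO only and full effect = 92 µM tetraoctylammonium bromide; nearly all actives have a fitted effect of over 50% in size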
Summary of the method: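 CellTiter-Glo luminescence (cellular ATP) after 24 h compound exposure at 37 C in complete medium; 2500 cells/well, 5 h settling beforehand. Concentration-response fitted to standard Hill equation for AC50. Tetraoctylammonium bromide served as positive control.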

[10] = Cell Viability - LYMP2-013 (AID 970);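 note: series mostly up to about 92 µM; 0% = DMSO only and full inhibition = tetraoctylammonium bromide control; nearly all actives have a fitted effect of over 55% in size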
Summary of the method: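 qHTS; 2500 lymphoblastoid cells/well; 5 hr 37 C settle; cpd 24 hr 37 C; CellTiter-Glo, 30 min RT; luminescence. AC50 = Hill fit.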

[11] = Cell Viability - LYMP2-019 (AID 973);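 note: 0% = DMSO alone and full effect = 92 µM tetraoctylammonium bromide; nearly all actives have a fitted effect of over 55% in size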
Summary of the method: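 Luminescent ATP read-out (CellTiter-Glo, 30 min room temperature) served as the viability measure after 24 hr treatment of lymphoblastoid cells at 37 C. Concentration-response data were fitted to the Hill equation for AC50.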

[12] = Cell Viability - LYMP2-008 (AID 980); note: % is set by controls: 0 for no effect and ±100 for the full control effect; nearly all actives have a fitted effect of over 60% in size
Summary of the method: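 qHTS, human lymphoblastoid line, 2500 cells/well; 5 hr preincubation, 24 hr compound, 37 C. CellTiter-Glo ATP luminescence. AC50 via Hill equation. Tetraoctylammonium bromide positive control.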

[13] = Cell Viability - LYMP2-012 (AID 982);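 note: cellular ATP by luciferase luminescence where a drop means cytotoxicity; cells exposed to compound for one day before reading; 0% = DMSO only and full loss = 92 µM tetraoctylammonium bromide; nearly all actives have a fitted effect of over 55% in size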
[14] = Cell Viability - LYMP2-016 (AID 984);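 note: cells exposed to compound for 24 hours at 37 °C; % is set by controls: 0 for no effect and ±100 for the full control effect; nearly all actives have a fitted effect of over 55% in size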
Summary of the method: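 qHTS, 1536-well: 2500 LYMP2-016 cells/well, 5 hr 37 C, compound added, 24 hr 37 C, CellTiter-Glo 30 min RT, luminescence. Tetraoctylammonium bromide positive control. AC50 via Hill fit.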

[15] = Cell Viability - LYMP1-002 - Assay at 24 hr (AID 993); note: % is set by controls: 0 for no effect and ±100 for the full control effect
Summary of the method: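 Cells plated 2500/well, 5 hr 37 C; compounds added, 24 hr 37 C; CellTiter-Glo added, 30 min RT; luminescence read. Tetraoctylammonium bromide positive control. Hill-equation AC50.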

[16] = Cell Viability - LYMP1-002 - Assay at 40 hr (AID 994);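 note: 0% = DMSO only and full inhibition = 92 µM tetraoctylammonium bromide; nearly all actives have a fitted effect of over 60% in size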
Summary of the method: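 Luminescent ATP signal served as the viability readout, with decreases taken as toxicity. Cells were treated with compounds across a concentration range for 40 hours at 37 C, and AC50 values came from standard Hill modeling.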

[17] = qHTS Assay for Identification of Small Molecule Inducers of Hypoxia Response (AID 2120; active = well fitted curve in the direction sought with a large enough effect in the signal ratio, with a control signal flat, not every such curve was filed as active; the % refers to the signal ratio; note: 0% is about no effect)
Summary of the method: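 ME-180 HRE-bla cells plated in Opti-MEM/0.5% dialyzed FBS, rested 4-5 h, then dosed with compound titrations by pin tool. After 17 h at 37 degrees C, CCF4 dye loaded 2.5 h at RT; 460/530 nm ratio gave %Activity and AC50.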

[18] = target: Peroxisome proliferator-activated receptor alpha (Homo sapiens) (UniProt Q07869); experiment: qHTS assay for small molecule agonists of the peroxisome proliferator-activated receptor alpha (PPARalpha) signaling pathway (AID 651778); settings: PathHunter PPARalpha complementation, chemiluminescence, 6 h; active compounds read high; note: % of control where 0% means no effect
Sequence of Peroxisome proliferator-activated receptor alpha (Homo sapiens) (Q07869 whole entry, looked up): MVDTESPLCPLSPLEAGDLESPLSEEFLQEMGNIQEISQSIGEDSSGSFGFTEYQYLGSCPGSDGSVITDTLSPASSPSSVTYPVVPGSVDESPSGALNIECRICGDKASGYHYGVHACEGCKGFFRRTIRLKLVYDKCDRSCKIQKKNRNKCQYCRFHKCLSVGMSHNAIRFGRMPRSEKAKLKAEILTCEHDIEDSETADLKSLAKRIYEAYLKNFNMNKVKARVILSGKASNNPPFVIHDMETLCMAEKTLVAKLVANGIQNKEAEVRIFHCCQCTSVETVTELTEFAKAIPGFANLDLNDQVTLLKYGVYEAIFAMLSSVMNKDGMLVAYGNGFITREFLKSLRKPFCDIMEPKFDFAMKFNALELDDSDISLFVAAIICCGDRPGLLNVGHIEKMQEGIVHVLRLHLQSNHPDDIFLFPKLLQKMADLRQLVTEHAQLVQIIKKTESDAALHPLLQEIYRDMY
Summary of the method: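 Cells plated at 2,000/well and held overnight at 37 C, 5% CO2, then compound added by pin tool for 6 hr; after PathHunter detection reagent and 60 min at room temperature, chemiluminescence from enzyme complementation was read.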

[19] = qHTS assay for cell viability of HEK293 cells (AID 743288); settings: ATP luminescence (CellTiter-Glo), 18 h, active compounds read low; note: % is set by controls: 0 for no effect and ±100 for the full control effect; nearly all actives have a fitted effect of over 50% in size
Summary of the method: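 Environmental chemicals tested in qHTS format against parental HEK293 cells; 18 h treatment, 37 C; read-out ATP luminescence (CellTiter-Glo), 30 min RT development.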

[20] = qHTS assay for cell viability of the p53RE-bla HCT-116 cell line (AID 743292)
Summary of the method: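 HCT-116 p53RE-bla cells seeded 4,000/well; 5 h at 37 C; compound (DMSO) added; 16 h at 37 C; CellTiter-Glo added, 30 min RT; luminescence read.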

COc1cc(-c2ccc(N)c(OC)c2)ccc1N
inactive: outcome [1] | outcome [2] | outcome [3] | outcome [4] | outcome [5] | outcome [6] | Potency [7] | outcome [8] | Potency [9] | Potency [10] | Potency [11] | Potency [12] | Potency [13] | Potency [14] | Potency [15] | Potency [16] | Potency [17] | max response [18] -3.45% and -1.48% and -1.31% | max response [19] 15.2% and -15% and -5% | Potency [20]

O=C(O)c1cccc(Cl)c1
inactive: outcome [1] | outcome [2] | outcome [3] | outcome [4] | outcome [5] | outcome [6] | Potency [7] | outcome [8] | Potency [9] | Potency [10] | Potency [11] | Potency [12] | Potency [13] | Potency [14] | Potency [15] | Potency [16] | Potency [17] | max response [18] -1.81% | max response [19] -0.932% | Potency [20]

Clc1ccc(C(Cl)(Cl)Cl)c(Cl)c1
inactive: outcome [1] | outcome [2] | outcome [3] | outcome [4] | outcome [5] | outcome [6] | Potency [7] | outcome [8] | Potency [9] | Potency [10] | Potency [11] | Potency [12] | Potency [13] | Potency [14] | Potency [15] | Potency [16] | Potency [17] | max response [18] -0.345% | max response [19] -3.16% | Potency [20]

CCOP(=S)(OCC)SCCSCC
inactive: outcome [1] | outcome [2] | outcome [3] | outcome [4] | outcome [5] | outcome [6] | Potency [7] | outcome [8] | Potency [9] | Potency [10] | Potency [11] | Potency [12] | Potency [13] | Potency [14] | Potency [15] | Potency [16] | Potency [17] | max response [18] -1.85% and -0.372% | max response [19] -9.57% and -7.92% | Potency [20]

Cc1ccc(OP(=O)(Oc2ccc(C)cc2)Oc2ccc(C)cc2)cc1
inactive: outcome [1] | outcome [2] | outcome [3] | outcome [4] | outcome [5] | outcome [6] | Potency [7] | outcome [8] | Potency [9] | Potency [10] | Potency [11] | Potency [12] | Potency [13] | Potency [14] | Potency [15] | Potency [16] | Potency [17] | max response [18] -4.04% and -0.382% | max response [19] -12.3% and -24.8% | Potency [20]

CCCBr
inactive: outcome [1] | outcome [2] | outcome [3] | outcome [4] | outcome [5] | outcome [6] | Potency [7] | outcome [8] | Potency [9] | Potency [10] | Potency [11] | Potency [12] | Potency [13] | Potency [14] | Potency [15] | Potency [16] | Potency [17] | max response [18] -0.188% | max response [19] -3.65% | Potency [20]

Cc1ccccc1[N+](=O)[O-]
inactive: outcome [1] | outcome [2] | outcome [3] | outcome [4] | outcome [5] | outcome [6] | Potency [7] | outcome [8] | Potency [9] | Potency [10] | Potency [11] | Potency [12] | Potency [13] | Potency [14] | Potency [15] | Potency [16] | Potency [17] | max response [18] 2.03% | max response [19] 6.42% | Potency [20]

C=CCO
inactive: outcome [1] | outcome [2] | outcome [3] | outcome [4] | outcome [5] | outcome [6] | Potency [7] | outcome [8] | Potency [9] | Potency [10] | Potency [11] | Potency [12] | Potency [13] | Potency [14] | Potency [15] | Potency [16] | Potency [17] | max response [18] -7.9% | max response [19] 9.9% | Potency [20]

ClC(Cl)C(Cl)Cl
inactive: outcome [1] | outcome [2] | outcome [3] | outcome [4] | outcome [5] | outcome [6] | Potency [7] | outcome [8] | Potency [9] | Potency [10] | Potency [11] | Potency [12] | Potency [13] | Potency [14] | Potency [15] | Potency [16] | Potency [17] | max response [18] -3.31% | max response [19] -11.3% | Potency [20]

COc1c(C(C)(C)C)cc([N+](=O)[O-])c(C)c1[N+](=O)[O-]
inactive: outcome [1] | outcome [2] | outcome [3] | outcome [4] | outcome [5] | outcome [6] | Potency [7] | outcome [8] | Potency [9] | Potency [10] | Potency [11] | Potency [12] | Potency [13] | Potency [14] | Potency [15] | Potency [16] | Potency [17] | max response [18] 1.79% | max response [19] -7.25% | Potency [20]

ClC(Br)Br
inactive: outcome [1] | outcome [2] | outcome [3] | outcome [4] | outcome [5] | outcome [6] | Potency [7] | outcome [8] | Potency [9] | Potency [10] | Potency [11] | Potency [12] | Potency [13] | Potency [14] | Potency [15] | Potency [16] | Potency [17] | max response [18] -8.35% | max response [19] 0.132% | Potency [20]

Brc1ccc(Oc2ccc(Br)cc2Br)c(Br)c1
inactive: outcome [1] | outcome [2] | outcome [3] | outcome [4] | outcome [5] | outcome [6] | Potency [7] | outcome [8] | Potency [9] | Potency [10] | Potency [11] | Potency [12] | Potency [13] | Potency [14] | Potency [15] | Potency [16] | Potency [17] | max response [18] 6.57%

CC(C)(COCC1CO1)COCC1CO1 (stereo not drawn)
inactive: outcome [1] | outcome [2] | outcome [3] | outcome [4] | outcome [5] | outcome [6] | Potency [7] | outcome [8] | Potency [9] | Potency [10] | Potency [11] | Potency [12] | Potency [13] | Potency [14] | Potency [15] | Potency [16] | Potency [17] | max response [18] -0.497% | max response [19] -5.18% | Potency [20]

O=[N+]([O-])c1ccc(O)c([N+](=O)[O-])c1
inactive: outcome [1] | outcome [2] | outcome [3] | outcome [4] | outcome [5] | outcome [6] | Potency [7] | outcome [8] | Potency [9] | Potency [10] | Potency [11] | Potency [12] | Potency [13] | Potency [14] | Potency [15] | Potency [16] | Potency [17] | max response [18] -7.09% | max response [19] -1.57% | Potency [20]

c1ccc(OCC2CO2)cc1 (stereo not drawn)
inactive: outcome [1] | outcome [2] | outcome [3] | outcome [4] | outcome [5] | outcome [6] | Potency [7] | outcome [8] | Potency [9] | Potency [10] | Potency [11] | Potency [12] | Potency [13] | Potency [14] | Potency [15] | Potency [16] | Potency [17] | max response [18] -5.02% | max response [19] 5.64% | Potency [20]

CC(C)CC(C)N (stereo not drawn)
inactive: outcome [1] | outcome [2] | outcome [3] | outcome [4] | outcome [5] | outcome [6] | Potency [7] | outcome [8] | Potency [9] | Potency [10] | Potency [11] | Potency [12] | Potency [13] | Potency [14] | Potency [15] | Potency [16] | Potency [17] | max response [18] 1.79% | max response [19] 1.65% | Potency [20]
